Compound activity from PubChem.
Shown are actives, neighbours in structure and some others; about 9% of the full set was active somewhere.
HPGD inh: inhibitors of human 15-hydroxyprostaglandin dehydrogenase (HPGD); P15428; purified HPGD, NADH fluorescence kinetic, PGE2 substrate; Potency, µM, inactives show at the highest dose activity change, negative = inhibition, most hits filed as inhibitors; 150,000 tested, 4.3% active; active = well fitted inhibition curve with a large enough effect, not every such curve was filed as active; inconclusive = small, poorly fitted or top-dose-only effect, or another doubt; inactive = no such curve, though single readings can be large or run the other way
Target sequence (P15428 whole entry, looked up): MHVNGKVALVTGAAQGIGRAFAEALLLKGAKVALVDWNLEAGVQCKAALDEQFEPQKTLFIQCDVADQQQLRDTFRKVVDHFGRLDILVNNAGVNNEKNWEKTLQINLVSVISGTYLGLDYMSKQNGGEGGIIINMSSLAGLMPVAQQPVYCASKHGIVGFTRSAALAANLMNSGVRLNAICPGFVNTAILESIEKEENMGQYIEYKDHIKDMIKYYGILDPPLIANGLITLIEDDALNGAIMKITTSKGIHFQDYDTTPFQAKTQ
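20 nM HPGD preincubated 15 min at room temperature with compound in 50 mM Tris-HCl pH 8, 0.01% Tween 20. Started with 1 mM NAD+ and 30 uM prostaglandin E2; NADH fluorescence (360/450 nm) read 5 times over 30-s intervals, last minus first.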
LMNA splice mod: LMNA splicing modulation. HeLa LMNA splicing GFP/RFP minigene ratio, 48 h. Potency, µM (titrated, usually from 46.1 µM), for inactives: at the highest dose ratio change, negative = inhibition, hits mostly inhibitors. 200,000 tested, 0.01% active. AID 1487; active = well fitted inhibition curve with a large enough effect in the signal ratio, with a control signal flat, not every such curve was filed as active; inconclusive = small, poorly fitted or top-dose-only effect, or effect the other way, or a change in a side signal; the % refers to the signal ratio
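S3 HeLa stable clones carrying a lamin A-EGFP splicing minigene plus DsRed2 were seeded at 600 cells/well in Opti-MEM with 2% FBS, pin-dosed and incubated 48 h at 37°C. Acumen cytometry (488 nm) gave the GFP/RFP total-intensity ratio.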
KinaseGlo FLuc: counter-screen: inhibitors of Kinase-Glo firefly luciferase | Kinase-Glo luciferase, ATP luminescence, 8 min | Potency, µM (doses to about 38.3 µM), for the others: top-dose activity change, negative = inhibition, actives largely listed as inhibitors | 200,000 tested, 0.28% active | AID 1379; also: nearly all actives have a fitted effect of over 60% in size
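Compound is pinned into ATP-containing buffer (10 uM ATP, imidazole pH 7.2, 7 mM MgCl2). Kinase-Glo luciferase reagent is then added. Light output is recorded following an 8-min room-temperature incubation.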
IMPase Li cell: cell-permeable IMPase inhibitors with lithium potentiation | CHO-M1 cells, IP1 TR-FRET (IP-One), carbachol + lithium | Potency, µM (top dose mostly 59.4 µM), inactives show at the highest dose activity, negative = IMPase inhibition, most hits filed as inhibitors | 210,000 tested, 0.35% active | AID 1457;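 also: IP1 builds up when IMPase is blocked and the TR-FRET signal falls; plate controls were basal vehicle for no effect and high inhibitor control for full effect; nearly all actives have a fitted effect of over 50% in size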
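CHO-M1, 2000 cells/well, 16–30 h culture; cpd + low Li+, 30 min 37C; lysis with d2-IP1/Eu-anti-IP1 Ab, 10 min RT; TR-FRET 665/620 ratio and 620 channel; AC50 via Hill.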
ALDH1A1 inh: ALDH1A1 (human) enzyme inhibition; Purified ALDH1A1, NADH fluorescence, propionaldehyde substrate; AID 1030; 220,000 tested, 7.3% active; P00352; Potency, µM (series often up to 75.3 µM), for the others: top-dose activity, negative = inhibition, hits mostly inhibitors; active = well fitted inhibition curve with a large enough effect, not every such curve was filed as active; inconclusive = small, poorly fitted or top-dose-only effect, or another doubt; inactive = no such curve, though single readings can be large or run the other way;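 also: plate controls were no enzyme wells and a reference inhibitor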
The depositor's hits bear a star; ? = inconclusive; nt = not tested or not shown; [ ] = remark or other dose. Unless noted, calls follow the shape of the dose curve; as a rule, active = well fitted curve in the direction sought with a large enough effect; inconclusive = small, poorly fitted or top-dose-only effect, or another doubt; inactive = no such curve, though single readings can be large; an effect the other way counts as inactive or inconclusive. Unless noted, % is scaled to controls: 0 for no effect and ±100 for the full control effect; potency is read from the fitted curve at half-maximal effect.

SMILES	HPGD inh	LMNA splice mod	KinaseGlo FLuc	IMPase Li cell	ALDH1A1 inh
C/C(=N\NC(=O)c1ccccc1O)c1ccc(Br)s1	32µM*	?	-28%	-6%	-14%
COC(=O)C(C)N(C(=O)c1ccc(C(=O)c2ccccc2)cc1)c1c(C)cccc1C (stereo not drawn)	-8%	-1%	-1%	31%[38.3 µM]	-12%
CCCC(=O)Nc1cc(-c2nn(C)c(=O)c3ccccc23)ccc1N1CCOCC1	-13%	9%	3%	13%[38.3 µM]	28µM*
COc1ccc([N+](=O)[O-])cc1NC(=O)Cc1ccccc1Cl	-9%	4%	2%	2%	-8%
COC(=O)[C@@]1(Cc2ccc(F)cc2)[C@H]2c3cc(C(=O)N(C)C)n(Cc4cccc5ccccc45)c3C[C@H]2CN1C(=O)c1ccccc1	-12%	nt	-3%	13%	-3%
Cc1ccc(C(=O)N/C(=C/c2cn(-c3ccccc3)nc2-c2ccccc2)C(=O)O)cc1	nt	nt	nt	1%	11µM*
S=C(NCCN1CCOCC1)Nc1ccc(Nc2ccccc2)cc1	nt	nt	3%	2%	-1%
COC(=O)N[C@H](C[N+](=O)[O-])C(C)(C)C	-1%	nt	-1%	12%	-1%
COc1ccc(C(=O)N(c2ccc(OC)cc2)S(=O)(=O)c2cccs2)cc1	-12%	-8%	-4%	9%	5µM*
O=[N+]([O-])c1cc(S(=O)(=O)NCCN2CCOCC2)ccc1Sc1nnnn1-c1ccccc1	-8%	?	-1%	18%	14µM*
O=C(COC(=O)/C=C/c1ccco1)NCc1ccc2c(c1)OCO2	nt	17%[46 µM]	1%	1%	-8%
CCCCc1ccc(C2C(C#N)=C(N)SC(N)=C2C#N)s1	14µM*	22%	5%	-22%[38.3 µM]	?
O=C(c1ccccc1)N1CCN(C(=S)NCc2ccc3c(c2)OCO3)CC1	32µM*	?	1%	-5%	18µM*
CCCCc1nn2c(=O)cc(COC(=O)c3cccc(NC(=O)c4cccc(Cl)c4)c3)nc2s1	nt	5%[46 µM]	nt	nt	nt
CN(CC(=O)Nc1ccc([N+](=O)[O-])cc1Br)Cc1c(F)cccc1Cl	nt	nt	nt	nt	10µM*
CCOc1ccccc1CNC(=O)CN1C(=O)c2cccnc2Oc2ccc(Cl)cc21	nt	-13%[46 µM]	nt	nt	nt
O=C(/C=C/c1ccccc1)N/C(=C/c1ccccc1)C(=O)N1CCCCC1	nt	-5%	nt	nt	14µM*
CC(=O)Oc1ccc(/C=N/NC(=O)CCSc2ccccc2)cc1	nt	?	8%	11%	-9%
O=C(c1csnn1)N1CCC[C@@]2(CCN(Cc3ccccc3)C2)C1	3%	nt	-1%	7%	12%
C=CCSc1nc2c(c(=O)[nH]c(=O)n2C)n1C/C=C(/C)Cl	-25%	5%	-2%	-4%[38.3 µM]	?
CNc1nc(-c2ccc(C(=O)N(C)C)cc2)nc2ccccc12	nt	-5%	nt	4%	4%
O=C(NNS(=O)(=O)c1ccc(Cl)cc1)c1cnn(-c2ccccc2)c1-n1cccc1	-9%	9%	-2%	2%[38.3 µM]	2µM*
CCN=C(NS(=O)(=O)c1ccc(Br)cc1)c1ccc(Cl)cc1	nt	nt	0%	10%	8%
O=C1NN(c2ccccc2)C(=O)/C1=C\c1ccccc1OCC(=O)N1CCOCC1	16µM*	10%	-3%	-19%[38.3 µM]	?
COc1ccc2oc(=O)c(C(=O)OCC(=O)c3ccc([N+](=O)[O-])cc3)cc2c1	nt	?	0%	6%	?
SMILES	HPGD inh	LMNA splice mod	KinaseGlo FLuc	IMPase Li cell	ALDH1A1 inh
COC(=O)CC1C(=O)NCCN1C(=O)CSc1nc2ccccc2s1 (stereo not drawn)	nt	nt	4%	1%	18µM*
CCN(CC)C1CCN(C(=O)CCc2nnc(CCCCc3ccccc3)o2)C1 (stereo not drawn)	nt	nt	-5%	3%	-7%
COc1ccc(-n2c(=O)cnc3cnc(OC)nc32)cc1	nt	-3%	nt	-2%	22µM*
CCOC(=O)NC1(Nc2ccc(Cl)cn2)Oc2ccccc2O1	-9%	?	3%	10%[38.3 µM]	13µM*
O=C(COc1ccccc1)NC(NC(=S)Nc1ccccc1O)C(Cl)(Cl)Cl (stereo not drawn)	-18%	4%	2%	9%[38.3 µM]	?
Nc1c(C(=O)C2CC2)sc2nc(-c3ccccc3)cc(C(F)(F)F)c12	28µM*	-5%	-2%	13µM*	?
Cc1cccc(NC(=O)c2ccc3nc(CCc4ccccc4)oc3c2)c1C	nt	-12%[46 µM]	nt	nt	nt
